PfHsp40 rescue: rescue of yeast from PfHsp40 toxicity, primary screen, S. cerevisiae, ATP luminescence; S. cerevisiae expressing PfHsp40, growth rescue; growth rescue, % at 12.5 µM; 0.68% of 340,000 active; in the data active = growth rescue above about 28%, passing the limit was not always enough;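 note: yeast W303a lacking pdr1 and pdr3 grown in galactose medium; growth measured after three days at 30 °C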
ugtP null kill: growth inhibition of ugtP-null S. aureus, primary screen, RN4220 ugtP deletion, OD600 | 16 h | growth inhibition, % (test concentration not listed) | 0.54% of 330,000 active; in the data active = growth inhibition above about 68%;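 note: plate controls were untreated wells for no effect and antibiotic for full effect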
Mtb betalactam: beta-lactam sensitization of Mtb H37Rv, H37Rv; inhibition, % at 25 µM; M. tuberculosis H37Rv growth with meropenem, percent inhibition; 0.27% of 330,000 active; call rule not given here;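 note: growth measured after seven days incubation then overnight dye step; 0% = bacteria only wells and 100% = bacteria with antibiotic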
Sa RN4220 lethal: growth inhibition of S. aureus RN4220, primary screen, OD600; 16 h; inhibition, % (test concentration not listed); 0.33% of 330,000 active; AID 1259311, 2017; in the data active = inhibition above about 85%;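 note: plate controls were untreated cells for no effect and reference antibiotic for full effect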
BioA inh: M. tuberculosis BioA enzyme inhibitors, primary screen, biochemical, plate reader, single point, HTS; 0.096% of 360,000 active; inhibition, % at 9.99 µM; 7,8-diaminopelargonic acid synthase BioA (Mycobacterium tuberculosis); AID 602481, 2012; purified M. tuberculosis BioA enzyme; in the data active = inhibition above about 40%
* hit, by the source's call; ? = inconclusive; nt = not tested or not shown. Compounds with a hit are over-represented: about 0.9% of the library has one in this group of screens.

SMILES	PfHsp40 rescue	ugtP null kill	Mtb betalactam	Sa RN4220 lethal	BioA inh
FC(F)(F)c1ccc(C2C3CN(Cc4ccc(-c5ccccc5)cc4)C(c4ccccc4)C34CC2(c2cccnc2)C4)cc1 (stereo not given)	nt	0	nt	5	nt
Cc1cc(Nc2ccc(Cl)cc2)nc(-c2ccccc2O)n1	72*	6	6	-14	0
Cc1ccc(C(=O)Nc2cccc([N+](=O)[O-])c2)cc1S(=O)(=O)Nc1cccc(C(=O)O)c1	0	94*	-3	27	nt
CCCCCCC(=O)N1CC=CC(c2ccc(OC)cc2)N(Cc2ccc(F)cc2)C(=O)C1 (stereo not given)	nt	-5	nt	1	nt
O=C(Nc1nc(-c2cccs2)cs1)c1ccc(Cl)s1	0	94*	4	61	0
CC(C(=O)NCCc1c[nH]c2ccccc12)C1C[C@@]1(C)C(NC(=O)OCc1ccccc1)c1ccccc1 (stereo not given in full)	nt	-13	nt	-8	nt
Clc1ccccc1CN(Cc1ccco1)Cc1nnnn1C1CCCC1	331*	-18	-5	7	1
CCCSc1ccc(C2N[C@@](C)(C(=O)OC)C3C(=O)N(C)C(=O)C23)cc1OC (stereo not given in full)	nt	5	nt	7	nt
CCN(CC)N=Nc1[nH]nc2nc(C)cc(C)c12	45*	45	48	13	0
CC(C)c1ccc(-c2nnn(CCC#N)n2)cc1	1	0	1	3	nt
O=C1NC(=O)N(c2ccc3c(c2)OCO3)C(=O)C1=Cc1ccc(N2CCCC2)o1	nt	6	nt	7	nt
Cc1ccc(C)c(-c2nnc(NC(=O)c3ccc([N+](=O)[O-])o3)o2)c1	-1	90*	98	6	1
CC(=O)Nc1ccc(NC(=O)COC(=O)c2ccc([N+](=O)[O-])o2)cc1	0	nt	85	nt	-1
c1ccc2c(CC3CNCCN3CC3CCCCC3)cccc2c1 (stereo not given)	nt	-36	nt	-12	nt
C=CC1c2cc(C)ccc2N(S(=O)(=O)c2ccc(C)cc2)C(c2ccc(OC(C)=O)cc2)C1(C#N)C#N (stereo not given)	nt	17	nt	13	nt
COc1ccc2cnn(-c3ccccc3)c(=O)c2c1OC	66*	2	-7	-3	-1
CC#CCN1c2ccccc2[C@]23CC(C(=O)OC)N(C(=O)c4ccc(Br)cc4)C2=NC(C(=O)OC)=C(C(=O)OC)C13 (stereo not given in full)	nt	5	nt	3	nt
c1ccc(-c2cn(CC3CCC(Cn4cc(-c5ccccn5)nn4)O3)nn2)nc1 (stereo not given)	nt	-1	nt	1	nt
Clc1ccc(C2C3CN(CC4CCCCC4)C(c4ccccc4)C34CC2(c2cccnc2)C4)cn1 (stereo not given)	nt	-3	nt	2	nt
C=CCOC(Cn1ccnc1)c1ccc(Cl)cc1Cl (stereo not given)	326*	7	92	2	2
O=[N+]([O-])c1ccc2c(c1)C(=NO)c1ccccc1-2	nt	97*	nt	13	nt
O=c1cc(-c2ccccc2Cl)oc2ccc([N+](=O)[O-])c(O)c12	8	100*	95	99*	0
Cc1ccc(O)c(-c2cc(-c3cccc(F)c3)n[nH]2)c1	?	67	95	-13	-1
Cc1ccc(S(=O)(=O)NN2C(=O)/C(=C/c3ccc(F)cc3)SC2=S)cc1	0	89*	-2	85*	0
CC(C)c1nc(SCC(=O)Nc2ccc(N3CCOCC3)cc2)c2ccccc2n1	25*	-5	-1	-5	-1
SMILES	PfHsp40 rescue	ugtP null kill	Mtb betalactam	Sa RN4220 lethal	BioA inh
Cc1cc(C)nc(NS(=O)(=O)c2ccc(NC(=S)NC(=O)CC(C)C)cc2)n1	-1	84*	-8	4	-1
O=C(O)c1cccc2c1-c1ccc([N+](=O)[O-])cc1C2=O	-2	nt	nt	nt	nt
COC(=O)C1=C(c2c(C)noc2C)CC2CCC1N2C(=O)N1CCOCC1 (stereo not given)	nt	-2	nt	6	nt
O=C(O)/C(=C\c1ccc(-c2ccc(F)cc2)o1)c1ccccc1	37*	10	nt	6	nt
CCOC(=O)C1C2COc3cc(OC)ccc3C2N2C(=O)CN(CC3CCCO3)C(=O)[C@@]12C (stereo not given in full)	nt	2	nt	8	nt
Nc1ccc(O)c(-c2nc3ccccc3s2)c1	1	-2	-6	-4	-4
CCC(C)C(C(=O)N1CCNCC1)n1cc(C(N)CC(C)C)nn1 (stereo not given)	nt	-6	nt	-4	nt
CCOc1ccc(NS(=O)(=O)c2cnc(Cl)c(Cl)c2)cc1	88*	-5	74	9	nt
C/C(=N\NC(=S)NCCc1ccccc1)c1cccs1	96*	nt	93	nt	nt
Cc1cc(C)c(S(=O)(=O)N=C2C=C(Sc3ncn[nH]3)C(=O)c3ccccc32)cc1C	nt	-7	nt	29	nt
COc1ccc(C(=O)/C(C#N)=N/Nc2ccc([N+](=O)[O-])cc2)cc1	1	nt	21	nt	nt
C#CCOCCOCCOCCNc1nc(N2CCN(C(=O)C(CCC(=O)O)n3cc(C(N)C(C)CC)nn3)CC2)nc(N2CCN(C(=O)C(C(C)CC)n3cc(C(N)CC(C)C)nn3)CC2)n1 (stereo not given)	nt	8	nt	0	nt
C=CCc1cccc(/C=N/NC(=O)c2ccccc2OC)c1O	50*	nt	4	nt	nt
Brc1ccc(-c2ccc(C=NNc3nc4ccccc4[nH]3)o2)cc1	nt	80	nt	86*	nt
CCCCC=CC(NC(=O)CCc1ccccc1)c1ccccc1 (stereo not given)	nt	4	nt	6	nt
O=C(NCC1CC1(Cl)Cl)Nc1ccc(Cl)c(Cl)c1 (stereo not given)	304*	51	97	57	-1
CCNC(=S)Nc1ccc(Cl)cc1	1	12	-1	2	-1
Cc1csc(C(C#N)C(=O)c2cc3ccccc3o2)n1 (stereo not given)	2	79	29	84*	0
CC(C)NC(=O)C1C[C@@]1(C)C(NC(=O)OCc1ccccc1)c1ccccc1 (stereo not given in full)	nt	-1	nt	9	nt
CCCCCCCC[n+]1cccc(C(=O)N(CC)CC)c1	-1	8	-4	2	nt
CC(=O)/C(C#N)=C1\NC(=O)C(Cc2ccccc2Cl)S1 (stereo not given)	39*	18	53	27	-1
CCOc1cc(S(=O)(=O)NC2CC(C)(C)NC(C)(C)C2)ccc1Cl	123*	6	4	0	0
COC1C=COC2(C)Oc3c(C)c(O)c4c(O)c(c(CN5CCN(C)CC5)c(O)c4c3C2=O)NC(=O)C(C)=CC=CC(C)C(O)C(C)C(O)C(C)C(OC(C)=O)C1C (stereo not given)	-1	nt	nt	nt	nt
